Abeta yeast res = qHTS for compounds that reverse cellular toxicity of Amyloid beta (A-beta) peptide in yeast: Primary Screen | Potency, µM (series often up to 46.1 µM), most hits filed as activators | actives 0.063% (n = 410,000) | AID 1347071, 2019 | yeast expressing A-beta42, growth rescue, OD600, 48 h; response scale: 0% DMSO, 100% iron-clioquinol control; note: potency is the fitted concentration of half-maximal effect; nearly all actives have a fitted effect of over 55% in size
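Yeast A-beta toxicity model in growth medium with pinned compounds, 48 h at 30 C; growth read as absorbance at 600 nm. Normalized to FeCl3/clioquinol equimolar mix (positive) and DMSO (negative).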
TDP43 rescue = qHTS of TDP-43 Inhibitors | TDP-43 expressing yeast growth rescue, BacTiter-Glo, 24 h | Potency, µM (titrated, usually from 46.1 µM), without a hit: at the highest dose growth rescue (activation), most hits filed as activators | actives 1.8% (n = 410,000) | AID 652104, 2013; note: potency is the fitted concentration of half-maximal effect; % of control where 0% means no effect; nearly all actives have a fitted effect of over 50% in size
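Galactose-induced TDP-43 yeast, OD600=0.02, compound pinned; 24 hr, 30 deg C; BacTiter-Glo luminescence for growth. Inhibitors of TDP-43 toxicity read as activators.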
aSyn rescue = qHTS of alpha-syn Inhibitors; Yeast expressing alpha-synuclein, growth rescue, BacTiter-Glo, 24 h; Potency, µM (highest dose often 46.1 µM), for the others: top-dose growth rescue (activation), usual class: activators; actives 0.14% (n = 370,000); note: potency is the fitted concentration of half-maximal effect; % of control where 0% means no effect; nearly all actives have a fitted effect of over 65% in size
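Screening used galactose-induced yeast with toxic alpha-synuclein levels, exposed to compound for 24 hr at 30 deg C. Cell growth, read with BacTiter-Glo luminescence, gave the measured signal.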
pAkt inh = HTS Assay for Inhibitors of Akt Phophorylation: Primary Screen; actives 0.32% (n = 360,000); Neuro2A IGF-stimulated pAkt S473 HTRF, 20 min; stronger effect = lower value; activity change, % for hits at 50 µM; in the data active = activity change below about -80%; inconclusive = mostly about -51% to -80%; note: % is set by controls: 0 for no effect and ±100 for the full control effect
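Single-point screen (50 µM final compound) in Neuro2A cells stimulated 20 min with 6 nM IGF at 37 deg C. After lysis, Ser473-phosphorylated Akt read by HTRF (ex 330 nm, em 615/665 nm) as the 665/615 ratio.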
FUS suppressor = qHTS for Suppressors of FUS Proteinopathy: Primary screen using FUS-linked yeast assay. S. cerevisiae FUS-expressing, growth rescue, OD600, 24 h. actives 0.24% (n = 390,000). Potency, µM (doses to about 76.6 µM), most hits filed as activators;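 note: potency is the fitted concentration of half-maximal effect; plate controls were DMSO vehicle for no effect and reference control for full effect; nearly all actives have a fitted effect of over 55% in size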
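Cultures pregrown in 2.5% raffinose medium are shifted to minimal medium containing 2% galactose to express toxic FUS. Compounds are tested at several concentrations. After 24hr at 30C, growth is quantified at 600 nm absorbance.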
Starred values were filed as active, the others as inactive; i = inactive; ? = inconclusive; nt = not tested or not shown; ! = not confirmed by another sample; [ ] = dose if it differs, or a comment. Hits are enriched below; roughly 2.3% of the tested compounds scored in any of these assays. Unless noted, calls come from the whole dose curve; as a rule, active = well fitted curve in the direction sought with a large enough effect; inconclusive = small, poorly fitted or top-dose-only effect, or another doubt; inactive = no such curve, though single readings can be large; an effect the other way counts as inactive or inconclusive.

SMILES	Abeta yeast res	TDP43 rescue	aSyn rescue	pAkt inh	FUS suppressor
CCCCCCSc1ccc(-c2nc3ccc(C)cn3c2NCCCC)cc1OC	i	-93%	-63%	i	16µM*
CNC(=O)c1cccnc1Nc1cccc(C(F)(F)F)c1	i	18µM*	-15%	i	i
COCCCNC(=O)c1cccc2c(-c3ccc(OC)cc3C)coc12	i	?	-17%	i	i
Cc1cccc(C)c1-n1ncc(C(=O)NCc2ccc3c(c2)OCO3)c1C1CCN(C(=O)OC(C)(C)C)CC1	i	-14%	nt	nt	i
Cc1ccc2c(=O)cc(C(=O)Nc3ccc(S(=O)(=O)Nc4ncccn4)cc3)oc2c1C	i	17%	nt	nt	i
O=C(CSc1nccn1-c1ccc(Cl)cc1)Nc1cccc2ccccc12	i	11µM*	nt	nt	i
COc1c(F)cccc1C1=CC(=O)C[C@H](c2ccc(F)cc2)C1	i	18µM*	5%	i	i
S=C(N/N=C/c1ccc2ncccc2c1)Nc1ccccc1	?	13µM*	5%	i	i
COc1ccccc1NC(=O)Cn1cc(C(=O)c2ccncc2)c(=O)c2cc(C)ccc21	i	6%	nt	nt	i
O=C(N/N=C1/C(=O)c2cccc3cccc1c23)c1ccc(Cl)cc1	?	18µM*	?	i	i
Nc1nonc1C(=O)N/N=C/c1cc(Br)ccc1O	10µM*	2.8µM*	?	i	i
COc1ccc(NC(=O)CN(C)C(=O)CSc2ccc3c(c2)OCCO3)cc1	i	-4%	0%	i	i
COc1ccc(-c2cc3ccccc3[nH]2)cc1	i	1%	-10%	i	i
CCN(CC)CCCNC(=O)c1ccc2c(c1)NC(=O)C(CS(=O)(=O)Cc1ccc(F)cc1Cl)N2 (centres undefined)	i	-1%	nt	nt	25µM*
COc1cc(C(CC(=O)Nc2ccc(C)c(F)c2)N2Cc3ccccc3C2=O)cc(OC)c1OC (centres undefined)	i	18%	3%	nt	i
N#Cc1c(-c2cccc(F)c2)cc(-c2ccccc2)nc1Br	i	15%	3%	-94%*	i
COc1ccc(OC)c(CNC(=O)Nc2cn(CC(C)C)c(=O)c3ccccc23)c1	i	?	?	nt	i
O=C(CCCl)Nc1nc2c(s1)CCc1ccccc1-2	i	22µM*	15%	i	i
Cc1c(C(=O)NCCSCc2c(F)cccc2Cl)cnn1-c1ccc(F)cc1	i	-1%	9%	i	i
Clc1cccc(CNc2ccn3nc(-c4cccs4)cc3n2)c1	?	18µM*	?	i	i
Nc1cc(-c2ccccc2)nn1Cc1ccc(Cl)cc1	i	26%	17%	i	i
Cc1cccc(N2CCN(Cc3nnc(-c4ccc5c(c4)OCO5)o3)CC2)c1C	i	21%	nt	nt	i
Cc1c(OCC(=O)C(C)(C)C)ccc2c(-c3ccccc3)cc(=O)oc12	?	25µM*	2%	i	i
Oc1c(Br)cc(Br)cc1CNc1cnc2ccccc2c1	i	20µM*	15%	i	i
COc1cc(-c2nc(C)c(C(C)=O)n2O)ccc1OCC(=O)Nc1ccc(F)cc1	i	19%	-6%	i	i
SMILES	Abeta yeast res	TDP43 rescue	aSyn rescue	pAkt inh	FUS suppressor
CC(CC(=O)c1cccs1)CC(=O)c1cccs1	i	3%	-11%	i	i
COc1cc2oc(=O)c(CC(=O)N3CCCCC3)c(C)c2cc1Cl	i	20%	nt	nt	i
COc1ccc(-c2cc(-c3ccccc3)nc(-c3ccc4c(c3)NC(=O)CO4)c2)cc1	i	13µM*	nt	nt	i
CCOC(=O)c1cc(OC(=O)c2ccc(OC)cc2)n(-c2ccccc2)n1	i	18µM*	-25%	nt	i
CCCCCCCCCOC(=O)CNc1nc(C#N)nc(NCC(=O)OCCCCCCCCC)n1	nt	nt	0%	nt	nt
CCc1ccc(NC(=O)Cn2c(=O)n(CC3CCCO3)c(=O)c3cc(OC)c(OC)cc32)cc1 (centres undefined)	i	0%	nt	nt	i
COc1cc2c(cc1OC)CN(C(=O)Nc1ccccc1)CC2	i	?	-2%	i	i
N#Cc1cn(Cc2cccc(Cl)c2)c2ccccc12	i	16µM*	5%	i	nt
CCn1nc(C(=O)Nc2nc(-c3ccccn3)cs2)c2ccccc2c1=O	i	?	-16%	i	i
O=C(Nc1cccc(-c2csc(Nc3ccc(Cl)cc3)n2)c1)c1cccc(C(F)(F)F)c1	i	25µM*	-22%	i	i
CN1CCN(C(=O)c2cc3c(=O)n4ccccc4nc3s2)CC1	i	-11%	1%	i	i
Cc1cc(N/N=C/c2cccc(Cl)c2)nc(-n2nc(C)cc2C)n1	i	14µM*	12%	i	i
CC(=O)C1=CCC(c2ccccc2)N(S(=O)(=O)c2ccccc2)C1 (centres undefined)	i	24%	9%	i	i
Cc1cccc2sc(N(Cc3cccnc3)C(=O)Cc3ccccc3)nc12	i	13µM*	nt	nt	i
C/C(=N\OC(=O)NC1CCCCC1)c1sc(-c2ccccc2)nc1C	i	20µM*	nt	nt	i
CCN(C(=O)c1c(C)oc2ncnc(N3CCCCC3)c12)c1cc(C)ccc1C	i	22%	nt	nt	i
COc1ccc2ccccc2c1CN1CCCC(CO)C1 (centres undefined)	i	6%	-1%	-112%*	i
CSc1ccc(CCNC(=O)CCc2c(C)nc3ncnn3c2C)cc1	i	1%	nt	nt	i
COc1cc(Nc2cccc(-c3ccccc3)n2)cc(OC)c1OC	i	32µM*	5%	i	i
COc1ccccc1-c1c(C#N)c(N)nc2c1CCc1ccccc1-2	i	20µM*	17%	i	?
Cn1ccc2c(-c3ccc4c(c3)OCCO4)cc3c(c21)C1CCC3O1 (centres undefined)	i	22µM*	-13%	i	?
NC(=O)Cc1nc2scc(-c3ccccc3)c2c(=O)[nH]1	i	-12%	-1%	i	i
Cc1ccc(-c2ccc(CN3C(C(C)C)C(=O)N(Cc4cn(CCC5OCCO5)nn4)CCS3(=O)=O)cc2)c(C)c1 (centres undefined)	i	?	?	i	?
Cc1ccc(-n2c(SCC(=O)Nc3ccc(OCc4ccccc4)cc3)nnc2-c2ccccc2)cc1	nt	nt	nt	nt	i
COc1ccc(-c2nc3c(C)cc(Br)cn3c2Cc2cccc(F)c2)cc1OC	i	16µM*	7%	i	?
CCN(c1ccccc1)c1ncnc2c1cnn2-c1ccc(OC)cc1	i	?	nt	nt	i
COc1cccc(CN2c3ccc(Br)cc3C(=O)CS2(=O)=O)c1	i	16µM*	-26%	i	?
